From PubChem BioAssay AID504834 (National Center for Advancing Translational Sciences (NCATS), 2011)
Screen size: about 320,000 compounds; about 22,000 (6.9%) were called active. About 27% were inconclusive and are not listed. What follows is part of a selection rich in actives, with near analogues and random picks from the rest. Entries that show only a call come without a potency. Values without a mark were called inactive. Calls come from the whole dose curve; as a rule, active = well fitted inhibition curve with a large enough effect; inconclusive = small, poorly fitted or top-dose-only effect, or another doubt; inactive = no such curve, though single readings can be large or run the other way. Where a SMILES comes first, the peptide text is derived from it. [ ]: non-standard residue; d: D form. The star is where a group is joined. ξ: configuration not given here. Cbz = O=C(OCc1ccccc1)*; ξL = CC(C)CC(N)C(=O)O; ξP = O=C(O)C1CCCN1

assay: Primary qHTS for delayed death inhibitors of the malarial parasite plastid, 96 hour incubation; conditions: P. falciparum luciferase reporter growth; series mostly up to 28.7 µM
Outline: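 96 h incubation, 37 C, 5% CO2, of luciferase-reporter P. falciparum-infected RBCs (2% hematocrit, 0.05% parasitemia final) with test compounds; endpoint luminescence.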
Potency is the fitted concentration of half-maximal effect.

| Compound | Potency | activity change, negative = inhibition |
| --- | --- | --- |
| Cc1cc(C)cc(N(CC(=O)NCC2CCCO2)S(=O)(=O)c2c(C)noc2C)c1 (stereo not given) | inactive | – |
| CC(=O)N1CCC(C(=O)OCc2ccc(Cl)cc2)(c2ccccc2)CC1 | inactive | – |
| COC(=O)c1ccc(S(=O)(=O)N2CCc3ccccc3C2)cc1 | inactive | – |
| O=c1onc(-c2c(F)cccc2F)n1-c1ccccc1Cl | inactive | – |
| O=C1C=CC(=O)N1c1ccc(N2CCCCC2)cc1 | inactive | – |
| COc1ccc(C2/C=C\CN(CC(C)C)CC(=O)N2Cc2ccc(F)cc2)cc1 (stereo not given) | inactive | – |
| COC(=O)c1cn(CC(=O)NCc2cccs2)c2ccccc12 | 13.1 µM (active) | – |
| Cc1nn(-c2ccccc2)c(=O)c2noc(C)c12 | inactive | – |
| COc1ccc(-n2c(C)cc(C(=O)COC(=O)c3cc(OC)c(OC)cc3NC(=O)c3cccs3)c2C)cc1 | 2.62 µM (active) | – |
| CCCCNC(=O)c1ccc(-n2c(=S)[nH]c3ccccc3c2=O)cc1 | inactive | – |
| Cc1ccc(NC(=O)CCN2C(=O)c3ccccc3C2=O)cc1C | inactive | – |
| Nc1ccc(C(=O)Nc2ccccc2N)cc1 | inactive | – |
| CC12CN3CCN(CC(C3)/C1=N\NC(=O)c1ccccc1N)C2 | inactive | – |
| NS(=O)(=O)c1ccc(CCNc2nc(C(F)(F)F)nc3ccccc23)cc1 | inactive | – |
| O=C(NCc1ccco1)/C(=C/c1cccc([N+](=O)[O-])c1)NC(=O)c1ccco1 | inactive | – |
| CC(C)Cc1nnc(NC(=O)CN2C(=O)NC3(CCCCC3)C2=O)s1 | inactive | – |
| CC(C)CNS(=O)(=O)c1ccc(C(=O)Nc2ccc3c(c2)OCO3)cc1 | inactive | – |
| COc1cccc(NC(=O)NCCN2CCCCC2)c1 | inactive | – |
| Cc1ccc(C)c(SCc2nc3sc(C(=O)O)c(C)c3c(=O)[nH]2)c1 | inactive | – |
| O=C(CCc1ccc(S(=O)(=O)N2CCOCC2)cc1)NN=C1CCCCCCC1 | inactive | – |
| O=C(Cc1ccc(-n2c(=O)[nH]c3ccccc3c2=O)cc1)N1CCN(c2cccc(Cl)c2)CC1 | inactive | – |
| CC(=O)c1cccc(NC(=O)c2cc(C)nn2-c2ccccc2)c1 | inactive | – |
| CCOC(=O)N1CCN(C(=O)c2ccc(S(=O)(=O)Nc3cccc(C(F)(F)F)c3)cc2)CC1 | inactive | – |
| Cc1cc(=O)n2nc(N3CCCC(C(=O)NCc4cccc(Cl)c4)C3)sc2n1 (stereo not given) | inactive | – |
| COc1cc(NC(=S)N2CCCC(C)C2)c(OC)cc1Cl (stereo not given) | inactive | – |

| Compound | Potency | activity change, negative = inhibition |
| --- | --- | --- |
| CC(NC(=O)Nc1cccc([N+](=O)[O-])c1)c1ccc2c(c1)OCO2 (stereo not given) | 2.08 µM (active) | – |
| COc1ccc(C2Nc3ccccc3C(=O)N2c2ccc(F)cc2)cc1Cn1nnc2ccccc21 (stereo not given) | 9.28 µM (active) | – |
| CCOC(=O)c1nnn(-c2nonc2OC)c1-c1ccccc1 | inactive | – |
| COc1ccc2cc(C3=CC(=O)C[C@H](c4ccc5c(c4)OCO5)C3)ccc2c1 | inactive | – |
| O=C(/C=C\c1cn(-c2ccccc2)nc1-c1cccs1)N1CCOCC1 | 10.4 µM (active) | – |
| c1n[nH]c(NCc2ccc3c(c2)OCO3)n1 | – | 2.18% [at 5.75 µM] |
| CCn1c(SCC(=O)Nc2ccc3c(c2)OCCO3)nc2c(c1=O)SC(C)C2 (stereo not given) | inactive | – |
| O=C(O)Cc1csc(-c2cccc(Oc3ccccc3)c2)n1 | inactive | – |
| COc1ccccc1NC1=NC(c2ccc(Cl)cc2)N=C(N)N1 (stereo not given) | 0.928 µM (active) | – |
| CC(C)CC(NC(=O)C1CCCN1C(=O)[C@@H](C)NC(=O)OCc1ccccc1)C(=O)NCC(N)=O (stereo not given in full) (Cbz-[dA][ξP][ξL]G-NH2) | inactive | – |
| O=C(O)C(c1ccccc1)C1(O)CCCCC1 (stereo not given) | inactive | – |
| CC(NS(=O)(=O)c1ccc(Cl)cc1)C(=O)Nc1ccc2c(c1)OCCO2 (stereo not given) | inactive | – |
| O=C1NC(=O)C(CCc2ccccn2)(Cc2cccc(Cl)c2Cl)C(=O)N1c1ccc(Br)cc1 (stereo not given) | inactive | – |
| C/C(N)=C(/C#N)C(=O)COC(=O)C1=NN(c2ccccc2)C(=O)CC1 | inactive | – |
| COc1ccccc1Cn1c(=S)[nH]c2cc(C(=O)N3CCN(C)CC3)ccc2c1=O | inactive | – |
| O=C(NCCS(=O)(=O)c1ccc(Br)cc1)c1ccccc1Cl | inactive | – |
| CCOC(=O)c1cnc(COc2ccccc2Cl)[nH]c1=O | inactive | – |
| CC(C)C(=O)Nc1oc(-c2ccccc2)cc1C#N | 2.08 µM (active) | – |
| Cc1cccc(-n2c(SCC(=O)Nc3cccc(S(=O)(=O)NC4=NCCCCC4)c3)nc3ccccc3c2=O)c1C | 5.22 µM (active) | – |
| O=C(CN1CCN(C2CCS(=O)(=O)C2)CC1)N1N=C(c2ccc(Cl)cc2)CC1c1ccco1 (stereo not given) | inactive | – |
| Cc1cnc(CN(C)C(=O)C2CCC(=O)N(CCc3cccc(F)c3)C2)[nH]1 (stereo not given) | inactive | – |
| Cc1cc(=O)[nH]c(SCC(=O)Nc2ccc(Br)cc2)n1 | inactive | – |
| O=C(NCCCN1CCCC1=O)c1ccc(S(=O)(=O)Nc2ccccc2)cc1 | inactive | – |
| COc1ccc(NC(=O)C(C)N2c3cccc4cccc(c34)S2(=O)=O)c(OC)c1 (stereo not given) | 2.94 µM (active) | – |
| COCC(C)OC(=O)c1c(N)n(CCCN2CCOCC2)c2nc3ccccc3nc12 (stereo not given) | inactive | – |
